# Experimental data: the antibiotic and cytotoxicity screens of Wong et al. (2023)
# Hit rate of the full screen: of about 39,000 compounds, about 1,500 (3.8%) were called active. The full list was thinned out, with actives kept by preference.
# System: HSkMC (human skeletal muscle cells)
# Experiment: cytotoxicity call (relative viability < 0.9)
# Settings: 10 µM
row,SMILES,cytotoxicity call
1,CC(C)NC(=O)Nc1ccc2c(c1)C(=O)N([C@@H](C)CO)C[C@@H](C)[C@@H](CN(C)S(=O)(=O)c1cccs1)O2,inactive
2,COc1ccccc1NC(=O)N(C)C[C@H]1OCc2ccccc2-c2c(n(C)c3ccccc23)C(=O)N([C@H](C)CO)C[C@H]1C,inactive
3,C[C@@H]1CN([C@H](C)CO)C(=O)CCCn2cc(nn2)CO[C@@H]1CN(C)S(=O)(=O)c1ccc(Cl)cc1,inactive
4,Cc1noc(C)c1CC(=O)N1CCCC[C@@H]1CCOc1cccc(CN(C)Cc2cccc3cccnc23)c1,inactive
5,COc1ccccc1C#Cc1ccc2c(c1)O[C@@H](CN(C)C(C)=O)[C@@H](C)CN([C@H](C)CO)S2(=O)=O,inactive
6,COc1ccc(C#Cc2ccc([C@H]3[C@H](CO)N4CCCCN(S(=O)(=O)c5cn(C)cn5)C[C@@H]34)cc2)cc1,inactive
7,CN(C)CC(=O)N[C@H]1CC[C@H](CCNC(=O)C2CC2)O[C@H]1CO,inactive
8,C[C@H]1CN([C@@H](C)CO)C(=O)c2cccc(NC(=O)Nc3ccc(F)cc3)c2O[C@@H]1CN(C)Cc1ccc(C(F)(F)F)cc1,active
9,C[C@H](CO)N1C[C@H](C)[C@@H](CN(C)S(=O)(=O)c2ccccc2F)Oc2ncc(C#Cc3ccccc3F)cc2C1=O,active
10,Cc1ccc(S(=O)(=O)Nc2cccc3c2O[C@@H](CN(C)S(=O)(=O)c2cccs2)[C@@H](C)CN([C@H](C)CO)C3=O)cc1,inactive
11,C[C@@H]1CCCCO[C@@H](CN(C)S(=O)(=O)c2cn(C)cn2)[C@@H](C)CN([C@@H](C)CO)C(=O)c2cc(NS(=O)(=O)c3cccs3)ccc2O1,inactive
12,C[C@@H]1CN([C@H](C)CO)C(=O)c2cc(NS(=O)(=O)c3ccc(F)cc3)ccc2O[C@H]1CN(C)Cc1ccncc1,inactive
13,CC(C)(Sc1cc(C(C)(C)C)c(O)c(C(C)(C)C)c1)Sc1cc(C(C)(C)C)c(OCC(=O)O)c(C(C)(C)C)c1,active
14,Cc1noc(C)c1NC(=O)N(C)C[C@H]1Oc2ccc(NC(=O)CCN3CCOCC3)cc2CC(=O)N([C@H](C)CO)C[C@@H]1C,inactive
15,COc1ccc(CN(C)C[C@H]2Oc3ccc(NC(=O)Nc4ccc(C(F)(F)F)cc4)cc3CC(=O)N([C@@H](C)CO)C[C@@H]2C)cc1,inactive
16,CCCCCCc1nc(CCCc2cc3c(c(CCCCCC)n2)[Si](C(C)C)(C(C)C)O[C@H]3c2ccccc2)cc2c1[Si](C(C)C)(C(C)C)O[C@H]2c1ccccc1,inactive
17,C=C(O)C(=O)O,inactive
18,C[C@H](CO)N1C[C@H](C)[C@H](CN(C)CC2CC2)OCCCC[C@H](C)Oc2ccc(NC(=O)Nc3ccc(C(F)(F)F)cc3)cc2C1=O,inactive
19,C[C@H]1CN([C@@H](C)CO)C(=O)c2ccccc2-c2ccccc2CO[C@H]1CN(C)Cc1ccc(C(F)(F)F)cc1,inactive

row,SMILES,cytotoxicity call
1,C[C@H](CO)N1C[C@H](C)[C@@H](CN(C)Cc2ccc(C(F)(F)F)cc2)OCc2ccccc2-c2c(n(C)c3ccccc23)C1=O,inactive
2,C[C@@H]1CN([C@@H](C)CO)C(=O)c2cccc(NC(=O)Nc3ccccc3)c2O[C@H]1CN(C)Cc1ccc(C(=O)Nc2ccccc2N)cc1,inactive
3,C[C@H]1CN([C@@H](C)CO)S(=O)(=O)c2ccc(C#CC3CC3)cc2O[C@@H]1CN(C)Cc1ccc(F)cc1,active
4,CC(C)=CCC1=C(O)C(=O)c2ccccc2C1=O,inactive
5,Cn1nnc2c(Cl)ncnc21,inactive
6,O=C(CN1CCOCC1)NCC[C@@H]1CC[C@H](NC(=O)Cc2ccccn2)[C@@H](CO)O1,inactive
7,C[C@@H]1CN([C@@H](C)CO)C(=O)c2c(c3ccccc3n2C)-c2ccccc2CO[C@@H]1CN(C)Cc1cccc(C(F)(F)F)c1,active
8,O=C(NCCCN1CCOCC1)[C@H]1[C@H](CO)[C@H]2Cn3c(cccc3=O)[C@@H]1N2C(=O)C1CCCCC1,inactive
9,C[C@@H]1CCCCO[C@H](CN(C)Cc2ccccc2)[C@H](C)CN([C@H](C)CO)C(=O)c2cc(NC(=O)Nc3ccc(F)cc3)ccc2O1,inactive
10,Cc1ccc(S(=O)(=O)Nc2ccc3c(c2)C(=O)N([C@@H](C)CO)C[C@H](C)[C@@H](CN(C)Cc2ccc(C(F)(F)F)cc2)OCCCC[C@@H](C)O3)cc1,active
11,CCc1nc(C(N)=O)c(Nc2ccc(N3CCC(N4CCN(C)CC4)CC3)c(OC)c2)nc1NC1CCOCC1,inactive
12,O=C(C[C@@H]1C[C@H]2c3cc(NC(=O)c4ccc5c(c4)OCO5)ccc3O[C@H]2[C@@H](CO)O1)NCc1ccc(Oc2ccccc2)cc1,inactive
13,CC[C@@H](C)c1ccc(NC(=O)c2cc3ccccc3o2)cc1,inactive
14,O=C1O[C@H](c2ccccc2)[C@H](c2ccccc2)N2[C@H]1[C@@H](C(=O)N1CCCCCCC1)[C@]1(C(=O)Nc3ccccc31)[C@H]2c1ccc(O)cc1,active
15,C=CCC[C@H](Cc1ccc(F)cc1)C(=O)O[C@H](CNC(=O)[C@H](CC=C)CC(=O)N(CCO)Cc1ccccc1)c1ccccc1,inactive
16,C[C@@H]1CN([C@@H](C)CO)C(=O)c2cccc(NS(C)(=O)=O)c2O[C@@H]1CN(C)S(C)(=O)=O,inactive
17,C[C@@H]1CCCCO[C@H](CN(C)Cc2ccc(C(F)(F)F)cc2)[C@H](C)CN([C@@H](C)CO)C(=O)c2cc(NC(=O)CCC(F)(F)F)ccc2O1,inactive
18,O=C(C[C@H]1CC[C@@H]2[C@H](COC[C@H](O)CN2S(=O)(=O)c2ccccc2)O1)NCc1ccc(-c2ccccc2)cc1,inactive
19,C[C@@H]1CN([C@@H](C)CO)C(=O)Cc2cc(NC(=O)Nc3cccc4ccccc34)ccc2O[C@@H]1CN(C)Cc1ccncc1,inactive
